In the library only some 7.2% were active in any assay of this set; here they are far more common.
FMDV inh: foot and mouth disease virus antiviral activity. actives 1.2% (n = 410,000). Potency, µM (highest dose often 57.9 µM), for the others: at the top dose activity change, negative = inhibition, hits mostly inhibitors. FMDV antiviral cell-based qHTS; calls by dose curve; tested in HEK293T cells; further: read-out not given here; nearly all actives have a fitted effect of over 45% in size
Lassa entry inh: Lassa virus entry inhibition | Potency, µM (titrated, usually from 37.9 µM), for the others: top-dose activity change, negative = inhibition, usual class: inhibitors | Lassa virus pseudotype entry inhibition, cell reporter | actives 1.2% (n = 300,000); calls by dose curve; tested in HEK293 cells; further: nearly all actives have a fitted effect of over 50% in size
RE007 growth inh: less growth of the S. pombe RE007 Vpr strain | S. pombe RE007 Vpr strain, BacTiter-Glo ATP luminescence, 24 h | Potency, µM (doses to about 92.2 µM), inactives show at the top dose activity change, negative = less growth, usual class: inhibitors | actives 0.21% (n = 360,000) | AID 651644; active means well fitted falling curve with a large enough effect; inconclusive means small, poorly fitted or top-dose-only effect; inactive means no such curve, though single readings can be large or run the other way; further: nearly all actives have a fitted effect of over 50% in size
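Fission yeast RE007 carrying one integrated HIV-1 vpr copy, seeded at OD 0.01 in PMG+AL medium with 23 nL pinned compound. Grown 24 h at 30 degrees; viability read by BacTiter-Glo luminescence after 5 min.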
MARV entry inh: blocks Marburg virus binding to or entry into cells. Marburg virus pseudotyped entry inhibition, cell reporter. Potency, µM (top dose mostly 37.8 µM), for the others: top-dose activity change, negative = inhibition, actives largely listed as inhibitors. actives 1.8% (n = 300,000); calls by dose curve; tested in HEK293 cells
HCV inhibitor: HCV inhibition; Potency, µM (doses to about 41.8 µM), without a hit: at the top dose activity change, negative = inhibition, usual class: inhibitors; AID 651820; Huh7.5.1 HCVcc-Cre infection, luciferase reporter, 44 h; actives 3.4% (n = 340,000)
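Luciferase read-out (15 sec integration) after a 15 min room-temperature substrate step quantifies HCVcc-Cre infection. Cells, 1,000 per well, had compound added 4 h post-plating, then virus at ~0.5 moi, and were cultured 44 h.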
Sm TGR block: inhibitors of Schistosoma mansoni thioredoxin glutathione reductase; Potency, µM (series often up to 114 µM), inactives show at the top dose activity change, negative = inhibition, hits mostly inhibitors; purified TGR, DTNB reduction, TNB absorbance 405 nm; actives 3% (n = 360,000); further: nearly all actives have a fitted effect of over 60% in size
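Kinetic colorimetric format: TGR-catalysed, NADPH-driven DTNB reduction monitored via TNB absorbance. Enzyme dispensed at 20 nM; compound exposure 15 min at room temperature before reaction start.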
* marks the source's active call; other numbers are inactive results; [ ] = dose if it differs, or a comment. Unless noted, the call rests on the fitted dose curve; in most records, active means well fitted curve in the direction sought with a large enough effect; inconclusive means small, poorly fitted or top-dose-only effect, or another doubt; inactive means no such curve, though single readings can be large; an effect the other way counts as inactive or inconclusive. On the % scale 0 is the no-effect control and ±100 the full control effect; potency means the concentration at half of the fitted maximal effect.

`CC(C)c1ccc(/C=C/C(=O)NC(=S)Nc2ccc(CN3CCOCC3)cc2)cc1` gave FMDV inh 20µM*, Lassa entry inh inconclusive, RE007 growth inh inconclusive, MARV entry inh inconclusive, HCV inhibitor inconclusive and Sm TGR block -2%.
Cc1ccccc1CNC(=O)c1ccc2c(c1)N(Cc1ccccc1)CCS2 was read as FMDV inh 16%, MARV entry inh 8.9µM* and Sm TGR block 6%.
`c1ccc(-c2cc(-c3ccccc3)[n+](-c3ccccc3)c(-c3ccccc3)c2)cc1` gave FMDV inh 18µM*, Lassa entry inh inconclusive, RE007 growth inh -9%, MARV entry inh inconclusive, HCV inhibitor inconclusive and Sm TGR block 11%.
COc1ccccc1C1N(c2ccc(Cl)cc2)C(=O)C2CCCN21 (configuration not stated) was read as FMDV inh -15%, Lassa entry inh inconclusive, RE007 growth inh 20%, MARV entry inh 4.6µM*, HCV inhibitor -19% and Sm TGR block 0%.
N#Cc1ccc(OC(=O)c2cnccn2)cc1 was read as FMDV inh -12%, Lassa entry inh 2%[46.1 µM], RE007 growth inh 3%, MARV entry inh 3%[46.1 µM], HCV inhibitor 11% and Sm TGR block 22µM*.
Screening COCCNC(=O)c1c(NC(=O)c2ccco2)n(Cc2ccccc2)c2nc3ccccc3nc12 returned FMDV inh -7%, Lassa entry inh inconclusive, RE007 growth inh -3%, MARV entry inh -20%, HCV inhibitor -3% and Sm TGR block 25µM*.
O=C1N=C(N2CCc3ccccc3C2)S/C1=C\c1cccc(O)c1 was read as FMDV inh 6%, Lassa entry inh 21µM*, RE007 growth inh 4%, MARV entry inh 24%, HCV inhibitor 4% and Sm TGR block -7%.
Screening C=CCOC(=O)C(=O)/C=C/c1ccc2c(c1)Cc1ccccc1-2 returned FMDV inh 11%, RE007 growth inh -6%, HCV inhibitor 18% and Sm TGR block -14%.
Screening Cc1ccc(NC(=O)C2CCCN(S(=O)(=O)c3ccc4c(c3)CCCC(=O)N4)C2)cc1Cl (configuration not stated) returned FMDV inh inconclusive, Lassa entry inh inconclusive and Sm TGR block 2%.
For COc1ccc(-c2cn3cc(C)ccc3n2)cc1Br the results were FMDV inh 0%, Lassa entry inh inconclusive, RE007 growth inh -27%, MARV entry inh 14µM*, HCV inhibitor inconclusive and Sm TGR block -7%.
`Cn1cnc([N+](=O)[O-])c1Cl` gave FMDV inh inconclusive, Lassa entry inh -16%, RE007 growth inh 1%, MARV entry inh 0%, HCV inhibitor inconclusive and Sm TGR block 4µM*.
Screening Cc1cc(N2CCN(c3cccc(C(F)(F)F)c3)CC2)n2nc(-c3ccccc3C)nc2n1 returned FMDV inh 0%, Lassa entry inh 0%[46.1 µM], MARV entry inh 3%[46.1 µM] and Sm TGR block -4%.
`COc1cc(/C=N/NC(=O)c2c(-c3c(Cl)cccc3Cl)noc2C)ccc1OCC(N)=O` gave FMDV inh 17%, Lassa entry inh 4%[46.1 µM], RE007 growth inh 11%, MARV entry inh -11%[46.1 µM], HCV inhibitor -6% and Sm TGR block 3%.
For Cc1ccc(-n2nc3ccc(NC(=O)c4ccco4)cc3n2)cc1 the results were FMDV inh 43%, Lassa entry inh 15%, RE007 growth inh 23%, MARV entry inh 7%, HCV inhibitor inconclusive and Sm TGR block -5%.
Cc1ccc(CN2CCNC(=O)C2CC(=O)NCCCn2ncc3ccccc32)o1 (configuration not stated) was read as FMDV inh 4%, Lassa entry inh 17%[46.1 µM], RE007 growth inh 0%, MARV entry inh 1%[46.1 µM], HCV inhibitor 13% and Sm TGR block 25µM*.
Cc1c(Cl)cccc1NS(=O)(=O)c1ccc2c(c1)C1C=CCC1C(c1ccc(C(=O)O)cc1)N2 (configuration not stated) was read as FMDV inh -5%, Lassa entry inh inconclusive, RE007 growth inh -13%, MARV entry inh inconclusive, HCV inhibitor -22% and Sm TGR block 20µM*.
COc1ccc(Nc2ncnc3c2cnn3-c2cc(Cl)ccc2C)cc1OC was read as FMDV inh -8%, Lassa entry inh inconclusive and Sm TGR block -1%.
Screening Cc1ccc(C)c(N2CCN(C(=O)c3cccn3-c3nnc(N4CCCCC4)s3)CC2)c1 returned FMDV inh -2%, Lassa entry inh -16%[46.1 µM] and Sm TGR block 0%.
Screening CCN1CCN(CCCNC(=O)c2ccc3c(c2)NC(=O)/C(=C\c2cccc(C)c2)S3)CC1 returned FMDV inh -23%, RE007 growth inh 15%, HCV inhibitor 1.8µM* and Sm TGR block -13%.
For Cc1cc(/C=C2/NC(=O)NC2=O)c(C)n1-c1ccccn1 the results were FMDV inh 20%, Lassa entry inh -15%, RE007 growth inh 23%, MARV entry inh inconclusive, HCV inhibitor 7% and Sm TGR block -1%.
Screening Cc1ccc(Cl)cc1NC(=O)Cn1c(=O)n(CCC(=O)NCc2ccc3c(c2)OCO3)c(=O)c2sccc21 returned FMDV inh 12%, Lassa entry inh 11%[46.1 µM], MARV entry inh -26%[46.1 µM] and Sm TGR block -5%.
For Cn1c(-n2cccc2)c(-c2c(-c3ccc(F)cc3)[nH]c3c2c(=O)n(C)c(=O)n3C)c(=O)n(C)c1=O the results were FMDV inh -15%, Lassa entry inh 16%[46.1 µM], MARV entry inh 9%[46.1 µM] and Sm TGR block -1%.
Screening COc1ccc(OC)c(C2=Nn3c(nnc3-c3cc(OC)c(OC)c(OC)c3)SC2)c1 returned FMDV inh -22%, Lassa entry inh -25%[14.3 µM], RE007 growth inh 20%, MARV entry inh inconclusive and Sm TGR block 3%.
For CCCCNc1oc(-c2ccc(OC)cc2)nc1S(=O)(=O)c1ccccc1 the results were FMDV inh 1%, Lassa entry inh inconclusive, RE007 growth inh -8%, MARV entry inh -12%, HCV inhibitor -20% and Sm TGR block 32µM*.
Screening Cc1cccc(-n2ncc3c(NCCOCCO)ncnc32)c1 returned FMDV inh 52%, Lassa entry inh 11%[46.1 µM] and Sm TGR block -1%.
Screening O=C1NC(=Nc2ccc(O)cc2)S/C1=C\C=C\c1ccco1 returned FMDV inh 7%, RE007 growth inh 3%, HCV inhibitor -13% and Sm TGR block 14µM*.
Screening CCc1ccc(-n2c(=O)c3c4c(sc3n(CC(=O)c3ccc(Cl)cc3)c2=O)CCC4)cc1 returned FMDV inh -25%, Lassa entry inh 3%[46.1 µM], MARV entry inh 6%[46.1 µM] and Sm TGR block -2%.
Brc1ccccc1/C=N/Nc1ccc2ccccc2n1 was read as FMDV inh -60%, Lassa entry inh inconclusive, RE007 growth inh inconclusive, MARV entry inh 11µM*, HCV inhibitor inconclusive and Sm TGR block 0%.

Compound activity deposited in PubChem BioAssay by National Center for Advancing Translational Sciences (NCATS).
